Results: PubChem BioAssay AID1438 (Sanford-Burnham Center for Chemical Genomics, 2008)
Screen size: about 2,200 compounds; about 45 (2%) were called active. No rule for the calls is given here. Not all results are given here. Measured potencies and affinities stand elsewhere.

Molecular target: Runt-related transcription factor 1 (Homo sapiens) + Core-binding factor subunit beta (Homo sapiens) (UniProt Q01196+Q13951)
Assay: inhibitors of RUNX1 Runt–CBFb-SMMHC binding, biochemical, TR-FRET (AID 1438)
Details: TR-FRET Runt domain–CBFb-SMMHC binding, at 20 µM, hits give high values

Runt-related transcription factor 1 (Homo sapiens) + Core-binding factor subunit beta (Homo sapiens), sequence (Q01196 whole entry, looked up): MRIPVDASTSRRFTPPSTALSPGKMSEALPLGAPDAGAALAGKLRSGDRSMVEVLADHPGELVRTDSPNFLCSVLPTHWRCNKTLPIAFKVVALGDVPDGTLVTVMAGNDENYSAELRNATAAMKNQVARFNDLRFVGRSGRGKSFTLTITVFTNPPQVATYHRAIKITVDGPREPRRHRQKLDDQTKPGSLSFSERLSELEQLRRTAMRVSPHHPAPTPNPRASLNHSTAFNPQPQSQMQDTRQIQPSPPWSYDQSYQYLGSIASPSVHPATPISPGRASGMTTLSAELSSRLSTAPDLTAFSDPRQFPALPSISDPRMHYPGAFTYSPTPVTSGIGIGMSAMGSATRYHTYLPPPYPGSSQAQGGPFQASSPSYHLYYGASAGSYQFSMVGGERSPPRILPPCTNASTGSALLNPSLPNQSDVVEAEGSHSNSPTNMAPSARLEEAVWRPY
Runt-related transcription factor 1 (Homo sapiens) + Core-binding factor subunit beta (Homo sapiens), sequence (Q13951 whole entry, looked up): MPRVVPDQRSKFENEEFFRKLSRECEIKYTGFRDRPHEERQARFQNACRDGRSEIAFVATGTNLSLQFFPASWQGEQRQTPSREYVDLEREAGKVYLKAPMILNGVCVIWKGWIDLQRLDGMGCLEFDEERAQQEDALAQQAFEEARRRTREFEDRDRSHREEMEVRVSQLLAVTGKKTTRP

| Structure (SMILES) | inhibition |
| --- | --- |
| N#Cc1c2c(c(Nc3ccccc3)n3c1nc1ccccc13)CCC2 | 33.8% (inactive) |
| Cc1cc(N2C(=O)C=CC2=O)c([N+](=O)[O-])cc1C | 52.7% (active) |
| CC(=O)N=c1c(C#N)cc2c(=O)n3cccc(C)c3nc2n1CCCOC(C)C | -10.3% (inactive) |
| COCCCn1c(=O)/c(=C\c2ccc(OC(F)F)c(OC)c2)s/c1=C(/C#N)C(=O)NCCOC | -12.1% (inactive) |
| Cc1cc(=O)oc2c(CN3CC(C)OC(C)C3)c(O)c(Cl)cc12 (stereo unspecified) | -12.9% (inactive) |
| CC(=O)Nc1sc2c(c1C(N)=O)CCN(Cc1ccccc1)C2 | -0.2% (inactive) |
| COCCCNC(=S)NCCNc1nc2c(C)c(C)ccc2cc1C#N | -1.9% (inactive) |
| CCCS(=O)(=O)c1c(S(=O)(=O)CCC)c2c(C)cccn2c1C(=O)N/N=C/c1cc(O)cc(O)c1 | 1.8% (inactive) |
| O=C(Nc1nc2c(s1)CN(Cc1ccccc1)CC2)C1CCC1 | 43% (inactive) |
| Cc1ccc(CNC(=O)c2cc3c(=O)n4ccccc4nc3n(CC3CCCO3)c2=N)cc1 (stereo unspecified) | 36.3% (inactive) |
| CCOC(=O)c1cc2c(=O)n3ccccc3nc2n(CCCOC)c1=NC(=O)c1ccncc1 | 2.5% (inactive) |
| COc1cc2cc(C(=O)N3CCN(Cc4ccc5c(c4)OCO5)CC3)c(=O)oc2cc1OC | -6.8% (inactive) |
| O=c1[nH]c2ccccc2nc1/C=C/c1ccccc1 | -5.7% (inactive) |
| CCCn1c(=N)c(C(=O)NC2CCCC2)cc2c(=O)n3cccc(C)c3nc21 | 2.5% (inactive) |
| COc1ccccc1-n1c(SCc2cc(=O)oc3cc(O)ccc23)nc2ccccc2c1=O | 29.8% (inactive) |
| CC(=O)N=c1c(C#N)cc2c(=O)n3ccccc3nc2n1Cc1ccccc1 | 47.4% (inactive) |
| CC(C)OC(=O)c1c2nc3ccccc3nc2n2c1[nH]c(=O)c1ccccc12 | -203% (inactive) |
| CCOC(=O)c1cc(C(=O)OCC)c2ccccn2c1=O | 25.7% (inactive) |
| Cc1cc(Nc2ccccc2)nc2cc(O)ccc12 | 15.5% (inactive) |
| O=C(O)c1c2c(nc3ccccc13)/C(=C/c1ccc(O)cc1)CC2 | -6.6% (inactive) |
| CSc1nc(NCC(C)C)c2c3c(sc2n1)CN(C)CC3 | 37.7% (inactive) |

| Structure (SMILES) | inhibition |
| --- | --- |
| Cc1cccn2c(=O)c(/C=C(\C#N)C(=O)NC3CCS(=O)(=O)C3)c(N3CC(C)OC(C)C3)nc12 (stereo unspecified) | -39.6% (inactive) |
| CC1=CC(c2ccc(Cl)cc2)n2nc(NC(=O)CCC(=O)O)nc2N1 (stereo unspecified) | -7.4% (inactive) |
| COc1ccc(OC)c(N=c2ssnc2Cl)c1 | -11.1% (inactive) |
| O=C(c1ccccc1)c1cnc(Nc2ccc(Cl)c(Cl)c2)s1 | 29.7% (inactive) |
| CCn1c(O)c(C=Nc2ccccc2)sc1=S | -3.7% (inactive) |
| O=C(CCC(=O)N/N=C/c1cc(Cl)cc(Cl)c1O)NCc1ccccc1 | -4.9% (inactive) |
| Cc1ccc(C(=O)c2sc3nc4c(cc3c2N)CCC4)cc1 | 13.7% (inactive) |
| Cc1ccc(C2C=C(c3ccccc3)Nc3nc(N4C(=O)CCC4=O)nn32)cc1 (stereo unspecified) | -11.2% (inactive) |
| COCCN(C(=O)CN1CCc2ccccc2C1)c1c(N)n(Cc2ccccc2)c(=O)[nH]c1=O | 23.7% (inactive) |
| Cc1ccc(C2C3=C(CC(C)(C)CC3=O)N(CCN3CCOCC3)C3=C2C(=O)CC(C)(C)C3)cc1 | 42.9% (inactive) |
| O=C(O)c1ccc(N=c2oc3cc(O)ccc3cc2C(=O)NCc2ccccc2)cc1 | -1.1% (inactive) |
| N#Cc1cc2cc3c(cc2nc1NCCNC(=S)NCCCN1CCOCC1)OCO3 | -18.1% (inactive) |
| CC(C)N1CCc2c(sc(NC(=S)NC(=O)c3ccccc3)c2C#N)C1 | 21.2% (inactive) |
| CCN1/C(=C/C(=O)c2ccco2)Sc2ccccc21 | 15.1% (inactive) |
| O=S(=O)(Nc1ccc(-c2nc3cccnc3s2)cc1)c1cccs1 | 29.2% (inactive) |
| Cc1c2c(n3c(nc4ccccc43)c1C#N)N(CCCN(C)C)CC2 | -5.5% (inactive) |
| COc1cc(/C=C(\C#N)C(=O)Nc2cccc3ncccc23)cc(OC)c1OC | 18.6% (inactive) |
| Cc1cccn2c(=O)c3cc(C(=O)NCc4ccco4)c(=N)n(C(C)C)c3nc12 | 32.5% (inactive) |
| COc1ccc2nc(Nc3sc4c(c3C(N)=O)CCCC4)sc2c1 | 45.1% (inactive) |
| O=C(c1ccccc1)c1ccccc1N1C(=O)C=CC1=O | 28.3% (inactive) |
| CCCN1C2CCCC1CC(NC(=S)Nc1ccc(OC)cc1)C2 (stereo unspecified) | -12% (inactive) |

| Structure (SMILES) | inhibition |
| --- | --- |
| CC1(C)CC(=O)C2=C(C1)Nc1ccccc1NC2 | -9.5% (inactive) |
| N#Cc1c(N)[nH]c(=S)c(C#N)c1-c1ccccc1 | -64.2% (inactive) |
| CN1CCc2cc3c(c4c2[C@H]1[C@H](O)c1ccccc1-4)OCO3 | 18.4% (inactive) |
| Cc1cccn2c(=O)c3cc(C(N)=S)c(=N)n(CCCN4CCOCC4)c3nc12 | -11.3% (inactive) |
| CCOC(=O)c1cc2ccc(OC)cc2oc1=O | -9.7% (inactive) |
| COc1ccc(-n2c(N)c(C(=O)NCc3ccco3)c3nc4ccccc4nc32)cc1 | 42.9% (inactive) |
| NNc1nc2sc3c(c2c(=O)n1C1CCCCC1)CCN(Cc1ccccc1)C3 | -9.4% (inactive) |
| Cn1c(C(=O)NCCC2=CCCCC2)cc2c(=O)n3ccccc3nc21 | 34.3% (inactive) |
| Oc1c(C=NCc2ccccc2)sc2ccccc12 | -12.8% (inactive) |
| CNC(=O)/C(C#N)=C/c1c(N(Cc2ccccc2)Cc2ccccc2)nc2c(C)cccn2c1=O | -14.8% (inactive) |
| COc1ccc(C2C3=C(CC(C)(C)CC3=O)Nc3c2c(=O)[nH]c2nc(C)nn32)cc1 (stereo unspecified) | 17.2% (inactive) |
| N=c1c(C(=O)NCc2ccc(F)cc2)cc2c(=O)n3ccccc3nc2n1Cc1cccnc1 | 48.7% (inactive) |
| CC(=O)N=c1c(C#N)cc2c(=O)n3cccc(C)c3nc2n1Cc1ccco1 | -8.8% (inactive) |
| CCOC(=O)C1=C(CSc2nc3c(cc2C#N)CN(C)CC3)OC(N)=C(C#N)C1c1ccc(F)cc1 (stereo unspecified) | 22.5% (inactive) |
| CCN1C=C(C(=O)OC)C(c2cccc(OC)c2OC)C(C(=O)OC)=C1 | -23.2% (inactive) |
| CN(C)c1cccc(C(=O)OCc2cc(=O)oc3cc(O)ccc23)c1 | 47.5% (inactive) |
| CN1CCN(Cc2c(O)ccc3cc(-c4ccccn4)c(=O)oc23)CC1 | -17.3% (inactive) |
| CCOC(=O)C1=C(CSc2nc3c(cc2C#N)CN(C)CC3)OC(N)=C(C#N)C1c1ccccc1 (stereo unspecified) | 29.2% (inactive) |
| O=C(Cn1c2ccccc2c(=O)c2ccccc21)Nc1ccccc1F | -15.4% (inactive) |
| C=CCNc1nc(NCc2ccccc2)c(C#N)c2c1CN(C)CC2 | 31.3% (inactive) |
| O=C(Cc1c2ccccc2nc2ccccc12)c1ccccc1 | 48.7% (inactive) |

| Structure (SMILES) | inhibition |
| --- | --- |
| COc1ccc(C2C=C(c3ccccc3)Nc3ncnn32)cc1 (stereo unspecified) | 30.8% (inactive) |
| COCCCNC(=O)c1cc2c(=O)n3cc(C)ccc3nc2nc1NCC1CCCO1 (stereo unspecified) | -2.6% (inactive) |
| CC(=O)c1c(N2CCN(C)CC2)nc(=S)n(Cc2ccccc2)c1C | 15.7% (inactive) |
| COc1ccc(/C=C2/C(=O)ON=C2c2ccccc2)cc1OC | -3.7% (inactive) |
| CNS(=O)(=O)c1ccc2nc(NC(=O)c3ccc(N4C(=O)CCC4=O)cc3)sc2c1 | -3.6% (inactive) |
| CCOC(=O)c1c(NC(=O)CSc2ncccn2)sc2c1CCN(Cc1ccccc1)C2 | -5.3% (inactive) |
| CCc1nnc(NS(=O)(=O)c2ccc(N/C=C/C(=O)c3ccc(OC)cc3)cc2)s1 | -1.7% (inactive) |
| CC1CCc2c(sc(Nc3nc4c(F)cccc4s3)c2C(N)=O)C1 (stereo unspecified) | 48.6% (inactive) |
| Cc1ccccc1-n1c(=O)c(C#N)cc2c(=O)n3ccccc3nc21 | 23.6% (inactive) |
| N#Cc1c(NC(=S)NC(=O)c2ccccc2)sc2c1CCN(CCc1ccccc1)C2 | 52% (active) |
| COc1ccc(/C=C2\CCc3c2nc2ccccc2c3C(=O)O)cc1OC | -11.1% (inactive) |
| COP(=O)(CC(=O)c1ccccc1)CC(=O)c1ccccc1 | -7.7% (inactive) |
| Nc1ccc2c(C(F)(F)F)cc(=O)oc2c1 | 18.1% (inactive) |
| CCOc1ccc2nc(NCCNC(=S)NCCCN(C)C)c(C#N)cc2c1 | -5.8% (inactive) |
| Cc1cccn2c(=O)c3cc(S(=O)(=O)c4ccc(F)cc4)c(=N)n(Cc4ccco4)c3nc12 | -6.5% (inactive) |
| Cc1c2c(n3c(nc4ccccc43)c1C#N)N(CCN(C)C)CC2 | -12.2% (inactive) |
| CC(=O)Nc1nc2n(n1)C(c1ccc(Cl)cc1)C=C(C)N2 (stereo unspecified) | 45.7% (inactive) |
| CCCN1C2=C(C(=O)CCC2)C(c2ccc(O)c(Br)c2)C2=C1CCCC2=O | 24.4% (inactive) |
